Data: PubChem BioAssay (NCI)
“And” between values parts separate entries of the source, which are not always exact repeats. Identical values can stand only once. The panel holds about 83,000 compounds, 20% with a hit somewhere; the sample as a whole holds those more often.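 Growth was measured after 48 h exposure to one concentration of compound in 96-well plates. Values under 10 count as active.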 The source made the active and inactive calls.

Assays:
Experiment in all cases: NCI-60 one-dose screen, 48 h (100 = growth as untreated, 0 = no growth, -100 = all killed)
Conditions in all cases: 10 µM unless noted
[1] = test system: HCT-15 colon
[2] = test system: SNB-75 CNS
[3] = test system: SNB-19 CNS
[4] = test system: U251 CNS
[5] = test system: PC-3 prostate
[6] = test system: SK-MEL-5 melanoma
[7] = test system: UACC-62 melanoma
[8] = test system: LOX IMVI melanoma
[9] = test system: SK-MEL-28 melanoma
[10] = test system: SK-MEL-2 melanoma
[11] = test system: EKVX NSCLC
[12] = test system: SN12C renal
[13] = test system: UO-31 renal
[14] = test system: TK-10 renal
[15] = test system: ACHN renal
[16] = test system: CAKI-1 renal
[17] = test system: A498 renal
[18] = test system: CCRF-CEM leukemia
[19] = test system: MOLT-4 leukemia

| SMILES | growth [1] | growth [2] | growth [3] | growth [4] | growth [5] | growth [6] | growth [7] | growth [8] | growth [9] | growth [10] | growth [11] | growth [12] | growth [13] | growth [14] | growth [15] | growth [16] | growth [17] | growth [18] | growth [19] |
| --- | --- | --- | --- | --- | --- | --- | --- | --- | --- | --- | --- | --- | --- | --- | --- | --- | --- | --- | --- |
| Nc1ccc(-c2ccc(N)c(Br)c2)cc1Br | 29.3% (inactive) | 29.8% (inactive) | 52.4% (inactive) | 45.6% (inactive) | 57.4% (inactive) | 45.8% (inactive) | 33.5% (inactive) | 40.3% (inactive) | 58.4% (inactive) | 44% (inactive) | 59% (inactive) | 45.7% (inactive) | 35% (inactive) | 75.6% (inactive) | 76.5% (inactive) | 50.3% (inactive) | 74.5% (inactive) | 19.6% (inactive) | 27.2% (inactive) |
| Clc1ccc2c(c1)N(c1ncnc3ccc(-c4cnc5[nH]ccc5c4)cc13)CC2 | 14.4% (inactive) | 3.69% (active) | 38.3% (inactive) | 41.3% (inactive) | 28.2% (inactive) | 32.7% (inactive) | 29.3% (inactive) | 13.4% (inactive) | 36% (inactive) | 28.3% (inactive) | 26.6% (inactive) | 26.7% (inactive) | 21% (inactive) | 26.2% (inactive) |  | 31.4% (inactive) | 8.49% (active) | 21.1% (inactive) | -6.69% (active) |
| COc1ccc(-c2cc(-c3cc(OC)c(OC)c(OC)c3)c(C#N)c(=O)n2CCCCC(=O)O)cc1 | 77.3% (inactive) | 51.8% (inactive) | 96.3% (inactive) | 91.5% (inactive) | 90.9% (inactive) | 93.6% (inactive) | 89.8% (inactive) | 78.6% (inactive) | 112% (inactive) | 107% (inactive) | 98.5% (inactive) | 90.6% (inactive) | 65.7% (inactive) | 112% (inactive) | 91.2% (inactive) | 70.9% (inactive) | 85.6% (inactive) | 85.3% (inactive) | 105% (inactive) |
| OB(O)c1ccsc1-c1nc2ccc3[nH]ncc3c2c2c1CCCC2 | 31.3% (inactive) | 35.2% (inactive) | 76.1% (inactive) | 65.9% (inactive) | 69.4% (inactive) | 57.6% (inactive) | 45.2% (inactive) | 41.1% (inactive) | 72.8% (inactive) | 55.9% (inactive) | 34.7% (inactive) | 56.4% (inactive) | 38.3% (inactive) | 48.7% (inactive) | 23.3% (inactive) | 13.7% (inactive) | -2.71% (active) | 56.2% (inactive) | 58.5% (inactive) |
| CN1CCN(CCCN2c3ccccc3Sc3ccc(Cl)cc32)CC1 | 68.8% (inactive) and 80.8% (inactive) | 45.2% (inactive) and 57.4% (inactive) | 89.7% (inactive) and 91.4% (inactive) | 54.6% (inactive) and 68% (inactive) | 56.2% (inactive) and 53.6% (inactive) | 17.6% (inactive) and 62.1% (inactive) |  | 54.4% (inactive) and 71.8% (inactive) | -18.1% (active) and 67.7% (inactive) | 106% (inactive) | 75% (inactive) and 77.4% (inactive) | 64% (inactive) and 76.7% (inactive) | 54.5% (inactive) | 74.9% (inactive) and 85.8% (inactive) |  | 55.2% (inactive) and 60.7% (inactive) | 82.2% (inactive) and 79.4% (inactive) | 80.1% (inactive) and 75.9% (inactive) | 70.3% (inactive) and 73.9% (inactive) |
| COc1ccc(-c2cc(=O)c3c(O)cc(O)cc3o2)cc1 | 103% (inactive) and 100% (inactive) | 99.1% (inactive) and 118% (inactive) | 105% (inactive) and 83.4% (inactive) | 92.9% (inactive) and 84% (inactive) | 94.9% (inactive) and 83.8% (inactive) | 104% (inactive) and 92.7% (inactive) | 104% (inactive) and 96.9% (inactive) | 82.8% (inactive) and 91.6% (inactive) | 113% (inactive) and 111% (inactive) | 116% (inactive) | 103% (inactive) | 102% (inactive) and 82% (inactive) | -74.8% (active) and 92.7% (inactive) | 119% (inactive) and 104% (inactive) | 97.5% (inactive) and 97.2% (inactive) | 108% (inactive) and 105% (inactive) | 97.5% (inactive) | 94.2% (inactive) and 86.6% (inactive) | 76.4% (inactive) and 85.6% (inactive) |
| Clc1cccc(Nc2ncnc3ccc(-c4cncc(-n5cnnn5)c4)cc23)c1 | 70.2% (inactive) | 59.9% (inactive) | 79.5% (inactive) | 76.1% (inactive) | 42.9% (inactive) | 65.8% (inactive) | 85.3% (inactive) | 70.3% (inactive) | 97.3% (inactive) | 106% (inactive) | 26.6% (inactive) | 75% (inactive) | 32.1% (inactive) | 7.65% (active) | 28.9% (inactive) | 24.3% (inactive) | -7.13% (active) | 75.2% (inactive) | 58.9% (inactive) |
